“And” between values parts separate entries of the source, which are not always exact repeats. Identical values can stand only once. Results filed as inconclusive are left out. Values without a mark were called inactive. The source made the active and inactive calls. Calls follow the shape of the dose curve; as a rule, active = well fitted curve in the direction sought with a large enough effect; inconclusive = small, poorly fitted or top-dose-only effect, or another doubt; inactive = no such curve, though single readings can be large; an effect the other way counts as inactive or inconclusive.

Assay [1] can be described thus: Viability qHTS for spleen associated tyrosine kinase inhibitor (SYKi) naive MV4-11 cells (AID 1963823). Also: nearly all actives have a fitted effect of over 40% in size. In a few lines:
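Compounds were dispensed acoustically onto plates, MV4-11 cells (SYKi-naive) added at 500 per well, and plates incubated 72 hr at 37 C. CellTiter-Glo was added and luminescence measured after 10 min.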
A general note: Quantitative high-throughput screening tests each substance at several concentrations.

Assay [2] can be described thus: Viability qHTS for spleen associated tyrosine kinase inhibitor (SYKi) drug resistant MV4-11 cells (AID 1963824). Also: nearly all actives have a fitted effect of over 35% in size. The method, boiled down:
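SYK inhibitor-resistant MV4-11 AML cells, 500 per well, added to predispensed compounds and incubated 72 hr at 37 C, 5% CO2. Viability measured by CellTiter-Glo luminescence after 10 min at room temperature.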

Assay [3] can be described thus: Quantitative highthroughput screen to assess conditional lethalithy of NOMO1 cells grown in RPMI1640 with untreated serum (RPMI+s) (AID 1963876). Also: nearly all actives have a fitted effect of over 35% in size.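 As to Viability: 100% = DMSO wells and 0% = empty wells without cells.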 In a few lines: (§1)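 Each medium arm—HPLM with 10% dialyzed FBS, or RPMI1640 with 5 mM glucose and 10% untreated or dialyzed FBS—was screened against an 11-point, 3-fold compound titration for 48 h at 37 °C, with CellTiter-Glo luminescence as endpoint.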

Assay [4] in a line: Quantitative highthroughput screen to assess conditional lethalithy of NOMO1 cells grown in RPMI1640 with dialyzed fetal bovine serum (RPMI+ds) (AID 1963877). Also: nearly all actives have a fitted effect of over 30% in size.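 As to Viability: series mostly up to about 46 µM; 100% = DMSO control wells and 0% = empty wells.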 The method, boiled down: as §1
Assay [5] can be described thus: Quantitative highthroughput screen to assess conditional lethalithy of NOMO1 cells grown in Human Plasma-Like Medium with dialyzed fetal bovine serum (HPLM+ds) (AID 1963878). Also: nearly all actives have a fitted effect of over 35% in size.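 As to Viability: 100% = DMSO wells and 0% = empty wells on each plate.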 In a few lines:
as §1

Assay [6] can be described thus: Quantitative highthroughput screen to assess conditional lethalithy of P12 Ichikawa cells grown in Human Plasma-Like Medium with dialyzed fetal bovine serum (HPLM+ds) (AID 1963879). Also: nearly all actives have a fitted effect of over 35% in size. As to Viability: series mostly up to about 46 µM. The conditions noted are these: Potency: viability. The method, boiled down: as §1
A short description of assay [7]: Quantitative highthroughput screen to assess conditional lethalithy of P12 Ichikawa cells grown in RPMI1640 with untreated serum (RPMI+s) (AID 1963881). Also: nearly all actives have a fitted effect of over 35% in size.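 As to Viability: series mostly up to about 46 µM; 100% = DMSO wells and 0% = empty wells without cells.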 The conditions noted are these: Potency: viability. The method, boiled down:
as §1

Assay [8] can be described thus: Quantitative highthroughput screen to assess conditional lethalithy of SEM cells grown in Human Plasma-Like Medium with dialyzed fetal bovine serum (HPLM+ds) (AID 1963882). Also: nearly all actives have a fitted effect of over 35% in size. As to Viability: series mostly up to about 46 µM. The method, boiled down: as §1
The nature of assay [9]: Quantitative highthroughput screen to assess conditional lethalithy of SEM cells grown in RPMI1640 with unreated serum (RPMI+s) (AID 1963883). Also: nearly all actives have a fitted effect of over 35% in size.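 As to Viability: 100% = DMSO wells and 0% = empty wells without cells.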 In a few lines:
as §1

A short description of assay [10]: Quantitative highthroughput screen to assess conditional lethalithy of SEM cells grown in RPMI1640 with dialyzed fetal bovine serum (RPMI+ds) (AID 1963884). Also: nearly all actives have a fitted effect of over 35% in size.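 As to Viability: series mostly up to about 46 µM; 100% = DMSO control wells and 0% = empty wells without cells.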 The method, boiled down: as §1
Assay [11] in a line: Cellular viability qHTS for adrenocortical cancer (ACC) cell line SW-13 (AID 1963989). Also: nearly all actives have a fitted effect of over 65% in size.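 As to activity (max response): cells grown in serum-free medium with ITS supplement; % is scaled to controls: 0 for no effect and ±100 for the full control effect.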 The following applies: SW-13 ACC cells viability, CellTiter-Glo, 48 h; activity (max response): active compounds read low. In a few lines: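 IC50 and maximal-response values come from four-parameter logistic fits of titration data. SW-13 cells in serum-free medium received compounds (up to 46 uM final) for 48 h before CellTiter-Glo luminescence.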

Assay [12] is described as follows: Cellular viability qHTS for adrenocortical cancer (ACC) cell line NCI-H295R (AID 1963990). Also: nearly all actives have a fitted effect of over 60% in size. In a few lines:
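Adrenocortical carcinoma cells, suspended at 300 000 cells/mL in serum-free DMEM plus ITS, rested overnight before pin transfer of compound. After two days' incubation, ATP-dependent luminescence was recorded and curve-fitted.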

Assay [13] is described as follows: Quantitative highthroughput screen to assess conditional lethalithy of P12 Ichikawa cells grown in RPMI1640 with dialyzed fetal bovine serum (RPMI+ds) (AID 1963880). Also: nearly all actives have a fitted effect of over 35% in size.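 As to Viability: 100% = DMSO wells and 0% = empty wells on each plate.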 The following applies: Potency: P12-Ichikawa viability. The method, boiled down: as §1
Potency is read from the fitted curve at half-maximal effect.

Regarding `CC(C)[C@H](O)C(=O)N[C@@H](C)C(=O)N[C@@H]1C(=O)N(C)CCc2ccccc21`, the Potency result in assay [1], in assay [2], in assay [3], in assay [4], in assay [5] and in assay [6] was “inactive” in each case. Also, the Potency result in assay [7], in [8], in assay [9], in assay [10] and in assay [12] was “inactive” each time. Besides, the activity (max response) in assay [11] is 8.71%.
In the case of `COC(=O)[C@H](CCCN=C(N)N)NS(=O)(=O)c1ccc(C)cc1`, the Potency result in assay [1], in assay [2], in [3], in assay [4], in [6] and in assay [7] was “inactive” each time. For the same compound, the Potency result in assay [12] is “inactive”. Moreover, the Potency in assay [5] was 6620 nM (active). Also, the activity (max response) in assay [11] is 6.08%.
Consider `Cc1cc(O)c2c(c1)C(=O)c1cccc(O)c1C2=O`, for which the Potency result in [1], in assay [2], in assay [3], in assay [4], in assay [7] and in assay [12] was “inactive” throughout. Further, the Potency in assay [5] is 20900 nM (active); in [6] it was 18700 nM (active). The activity (max response) in assay [11] is -6.49%.
For `Cc1ncc([N+](=O)[O-])n1CCO`, the Potency result in assay [1], in [2], in [3], in assay [4], in [5] and in assay [6] was “inactive” in each case. In addition, the Potency entry in assay [7], in assay [8], in [9], in assay [10] and in assay [12] was “inactive” in each case. In addition, in assay [11], the activity (max response) is -0.254%.
Take `C[C@H](CCC(=O)O)[C@H]1CCC2C3C[C@H](O)[C@@H]4C[C@H](O)CC[C@]4(C)C3CC[C@@]21C` (stereo not given in full): the Potency entry in assay [1], in assay [2], in assay [3], in [4], in assay [5] and in assay [6] was “inactive” each time. Moreover, the Potency entry in assay [13], in [9] and in assay [12] was “inactive” each time.
Turning to `CC(C)C[C@H](NC(=O)[C@H](Cc1ccccc1)NC(=O)c1cnccn1)B(O)O`, the Potency in assay [1] was 13.2 nM (active); in [2], 9.4 nM (active) and 11.8 nM (active); in [3], 46.9 nM (active); in [4] it was 46.9 nM (active); in assay [5] it was 46.9 nM (active); in assay [6], 37.2 nM (active). For the same compound, the Potency in assay [13] is 37.2 nM (active); in assay [8] it was 20.9 nM (active); in [9], 18.7 nM (active); in assay [10] it was 16.6 nM (active); in assay [11], 20.6 nM (active) and 79.4 nM (active); in assay [12], 8.2 nM (active) and 35.5 nM (active).
For the compound `CC[C@H](C=C[C@@H](C)[C@H]1CC[C@H]2[C@@H]3CC=C4C[C@@H](O)CC[C@]4(C)[C@@H]3CC[C@]12C)C(C)C`, the Potency entry in [1], in assay [2], in assay [3], in [4], in [6] and in [7] was “inactive” each time. Also, the Potency entry in [8], in assay [9] and in assay [10] was “inactive” each time. Besides, in assay [5], the Potency is 7240 nM (active). Moreover, the activity (max response) in assay [11] was 10.2%.
Take `CC(C)Oc1cc(Nc2nc(N[C@@H](C)c3ccc(F)cn3)ncc2Cl)[nH]n1`: the Potency in assay [1] was 58 nM (active); in assay [2], 372 nM (active) and 46.1 nM (active); in [3], 935 nM (active); in assay [4] it was 833 nM (active); in assay [6], 833 nM (active); in assay [9] it was 526 nM (active). Also, the Potency in assay [10] is 332 nM (active). Moreover, the Potency result in assay [5] and in [12] was “inactive” each time. Moreover, the activity (max response) in assay [11] is -7.04%.
As to `CN1CCN(CCCN2c3ccccc3Sc3ccc(C(F)(F)F)cc32)CC1`, the Potency is 11.9 µM (active) and 18.6 µM (active) in [1]; 6.99 µM (active) and 21.1 µM (active) and 11.8 µM (active) in [2]; 1870 nM (active) in [3]; 2960 nM (active) in assay [4]; 2640 nM (active) in [5]; 13200 nM (active) in assay [6]. The Potency is 11800 nM (active) in [7] and 23.1 µM (active) in assay [12]. Moreover, the Potency entry in assay [9] and in [10] was “inactive” in each case.
For the compound `Cn1cnc2c(F)c(Nc3ccc(Br)cc3Cl)c(C(=O)NOCCO)cc21`, the Potency in [1] is 296 nM (active); in [2], 668 nM (active) and 164 nM (active) and 468 nM (active); in assay [3], 590 nM (active); in [4], 296 nM (active); in assay [5], 296 nM (active); in assay [6], 662 nM (active). For the same compound, the Potency was 743 nM (active) in assay [13], 662 nM (active) in assay [8], 469 nM (active) in [9] and 469 nM (active) in [10]. Further, the Potency entry in assay [12] is “inactive”.
`CCC(=O)N[C@H]1CC[C@H](C(=O)N(C)c2ccc(-c3nc4ccccc4o3)cc2)C1`: the Potency in assay [1] was 14800 nM (active); in assay [2], 14.8 µM (active). The Potency entry in [3], in assay [4], in [5], in assay [6], in assay [8] and in [12] was “inactive” in each case.
With `CCS(=O)(=O)c1cccc(-c2cc(C(=O)NC3CCN(C)CC3)c(C)c3[nH]c4ncc(C)cc4c23)c1`, the Potency in [1] is 40.4 nM (active) and 59 nM (active); in [2], 36 nM (active) and 66.1 nM (active); in [3], 14800 nM (active); in assay [4] it was 11800 nM (active); in assay [5], 6620 nM (active); in [6] it was 264 nM (active). Moreover, the Potency in assay [7] is 235 nM (active); in assay [8], 469 nM (active); in assay [9], 296 nM (active); in assay [11], 1 µM (active); in assay [12], 17.8 µM (active).
For `Oc1ccc2ccccc2c1SSc1c(O)ccc2ccccc12`, the Potency in assay [1] is 5.9 µM (active) and 11.6 µM (active); in assay [2] it was 5.25 µM (active) and 9.2 µM (active); in [12], 31.6 µM (active). Also, the Potency entry in assay [3], in assay [4], in assay [5] and in assay [6] was “inactive” each time.
Turning to `C[N+]1(C)[C@@H]2C[C@@H](OC(=O)C(O)(c3cccs3)c3cccs3)C[C@H]1[C@@H]1O[C@@H]12`, the Potency result in assay [1], in [2], in [3], in assay [4], in assay [5] and in [6] was “inactive” throughout. Further, the Potency result in [7], in assay [8] and in assay [9] was “inactive” each time.
